Source: PubChem BioAssay
Results filed as inconclusive are left out. Active and inactive are the calls of the source.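 Rule for the calls, unless noted: active = percent response above 42, roughly 3 SD of non-fluorescent test compounds; inactive = the rest.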

Assays:
[1] = yeast TOR pathway RPL19A-GFP modulators, primary screen, cell-based, S. cerevisiae, multiplex flow cytometry (AID 1862; in the data active = percent of DMSO control GFP below about 86%;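 note: lower values mimic rapamycin by blocking the RPL19A rise seen in DMSO cells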); conditions: S. cerevisiae RPL19A-GFP strain, flow cytometry fluorescence, 3 h; at 10 µM; stronger effect = lower value
[2] = modulators of MEP2-GFP levels in yeast, primary screen, S. cerevisiae, multiplex flow cytometry (AID 1867;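 active = GFP response, as percent of the DMSO control, above the screen-wide mean plus 3 SD, about 139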;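 note: median GFP channel fluorescence of barcode-gated MEP2-GFP cells measured by flow cytometry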); conditions: S. cerevisiae MEP2-GFP strain, 3 h, at 10 µM, stronger effect = higher value, 100% means same as DMSO wells
[3] = modulators of CIT2-GFP expression in yeast, primary screen, S. cerevisiae, GFP fusion, multiplex flow cytometry (AID 1870;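 active = percent response above a set limit, the screen-wide mean plus 3 SD, cut at about 130% in these data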;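 note: barcoded CIT2-GFP strain pooled with four other GFP strains with rapamycin as positive control; median GFP fluorescence per well over plate mean of DMSO wells so 100% = DMSO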); conditions: 3 h, at 10 µM, stronger effect = higher value
[4] = modulators of LAP4-GFP expression in yeast, primary screen, S. cerevisiae, multiplex flow cytometry (AID 1873;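 active = GFP signal, as percent of the solvent control, above the screen mean plus 3 SD, about 149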); conditions: 3 h, at 10 µM, stronger effect = higher value
[5] = modulators of AGP1-GFP expression in yeast TOR pathway, primary screen, cell-based, multiplex flow cytometry, S. cerevisiae (AID 1887;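 active = GFP signal above the screen-wide mean plus 3 SD, that is over about 124.5% of the solvent control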;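 note: AGP1-GFP fusion strain of S. cerevisiae within a five-strain barcoded multiplex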); conditions: 3 h, at 10 µM, stronger effect = higher value
[6] = inhibitors of CD8+ T cell-vesicle binding, pilot screen, LFA-1/ICAM-1 modulator project, MLPCN validation set, flow cytometry (AID 2523;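 active = response below a set limit, under 55% cells CD8-positive and vesicle-bound, and CD8 cells' 90th-percentile brightness under 279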;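 for vesicle binding response: mean PE anti-B7-1 fluorescence of CD8+ cells relative to row control; 100% = QL9-loaded vesicles with DMSO vehicle in the same plate row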); conditions: 2C mouse CD8+ T cells, at 7 µM, stronger effect = lower value; double positive events: measured here: CD8+/vesicle+ event percentage
[7] = target: Integrin beta-1 (Homo sapiens) + Integrin alpha-4 (Homo sapiens) (UniProt P13612+P05556); experiment: inhibition of HUTS-21 binding to VLA-4, pilot screen, VLA-4 allosteric modulator project, U937 cells, HUTS-21 mAb, flow cytometry, validation set (AID 2674;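 active = inhibition above 50%, about 3 SD of the validation set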;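 note: antibody binding induced by the VLA-4 ligand LDV present at three times its Kd; 0% = LDV ligand with antibody and no compound and 100% = antibody without LDV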); conditions: HUTS-21 LIBS mAb binding, at 6.7 µM, stronger effect = higher value, binding induced by LDV ligand
[8] = superoxide lowering in aged yeast cells, pilot screen, validation compound set (AID 2706;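 active = superoxide response below 65% of plate, a cut near 3 SD across the whole screen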;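 note: yeast exposed to compound for one week at 30 degrees C before staining; 100% = mean of all compound wells on the same plate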); conditions: S. cerevisiae aging, superoxide DHE fluorescence; at 10 µM; stronger effect = lower value
[9] = target: Beta-adrenergic receptor kinase 1 (Homo sapiens) (UniProt P25098); experiment: GRK2 binders displacing RNA aptamer, biochemical, validation, human GRK2, bead flow cytometry (AID 488806;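 active = aptamer binding inhibition above 30%, about 3 SD of noise from non-fluorescent compounds; inactive = inhibition at or below 30%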); conditions: bead-bound GRK2, FAM-aptamer displacement, at 10 µM, stronger effect = higher value
[10] = target: Beta-2 adrenergic receptor (Homo sapiens) (UniProt P07550); experiment: beta2AR agonists driving receptor internalization, pilot screen, cell-based, FAP fluorogen, flow cytometry, validation set (AID 504459); conditions: Am2.2-beta2AR cells, FAP surface receptor flow cytometry; at 10 µM; stronger effect = higher value;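 note: agonist-driven loss of surface beta2AR via internalization measured by FAP dye flow cytometry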
[11] = target: AP-2 complex subunit beta (Homo sapiens) (UniProt P63010); experiment: inhibitors of arrestin peptide binding to AP2, pilot screen, biochemical, validation set, GST-AP2 beads, flow cytometry (AID 504541;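 active = inhibition above 54%, about 3 SD of non-fluorescent compounds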;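 note: AP2 carries R879A mutation and is captured from E. coli lysate; bead-bound FITC arrestin peptide fluorescence measuring arrestin peptide binding to AP2; 0% = DMSO wells and 100% = excess unlabeled arrestin peptide control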); conditions: FITC arrestin peptide, at 10 µM, stronger effect = higher value, AP2 beta2 appendage fragment, R879A mutant
[12] = yeast V-ATPase proton transport modulators, S. cerevisiae, pHLuorin, HTS validation (AID 504600; in the data active = response above about 15%;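 note: plate controls were DMSO for no effect and reference compound for full effect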); conditions: S. cerevisiae pHLuorin cytosolic pH, at 10 µM, stronger effect = higher value
[13] = system: anti-desmoglein-3 scFv antibody binding to human DSG3; experiment: inhibitors of anti-DSG3 scFv binding to DSG3, pilot screen, biochemical, validation compound set, bead-based, flow cytometry (AID 588368;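 active = binding below the plate cutoff, the plate median minus 3 SD, with a reading above zero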;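 note: signal is the median channel fluorescence of bead-bound GFP antibody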); conditions: Protein G beads, DSG3-Fc, scFv-GFP binding, at 10 µM, stronger effect = lower value
[14] = inhibitors of fungal efflux pumps CDR1, CDR2, MDR1, pilot screen, validation compound set, multiplex, phenotypic (AID 588506;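 active = efflux inhibition above 0.42, the validation set average plus 4 SD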;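 note: Nile Red retained in cells so higher fluorescence means more efflux inhibition; 0 = negative control wells and 1 = enniatin B 25 µM full block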); conditions: S. cerevisiae pump-expressing triplex, Nile Red efflux flow cytometry; at 10 µM; stronger effect = higher value; the pumps come from Candida albicans
[15] = target: ATP-binding cassette sub-family B member 6 (Homo sapiens) (UniProt Q9NP58); experiment: ABCB6 transporter inhibitors, pilot screen, K562-ABCB6 cells, flow cytometry, validation set (AID 588550;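 active = inhibition above the screen-wide mean plus 3 SD, about 51%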;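 note: 0% = DMSO wells and 100% = benzethonium chloride 70 µM positive control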); conditions: K562-ABCB6 porphyrin accumulation, 1 h, at 10 µM, stronger effect = higher value
[16] = promoters of myeloid differentiation in arrested cells, primary screen, cell-based, GFP/MAC1 double positive, flow cytometry, validation set (AID 588685;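 active = differentiation response of at least 50%, scaled between solvent and reference control, from cells with both markers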;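 note: compound exposure lasts four days before antibody staining and flow analysis; 0% = DMSO wells and 100% = 5 µM fulvestrant positive control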); conditions: ER-HoxA9 marrow cells, stronger effect = higher value, normalized: vehicle 0, fulvestrant 100

Sequence of Integrin beta-1 (Homo sapiens) + Integrin alpha-4 (Homo sapiens) (P05556 whole entry, looked up): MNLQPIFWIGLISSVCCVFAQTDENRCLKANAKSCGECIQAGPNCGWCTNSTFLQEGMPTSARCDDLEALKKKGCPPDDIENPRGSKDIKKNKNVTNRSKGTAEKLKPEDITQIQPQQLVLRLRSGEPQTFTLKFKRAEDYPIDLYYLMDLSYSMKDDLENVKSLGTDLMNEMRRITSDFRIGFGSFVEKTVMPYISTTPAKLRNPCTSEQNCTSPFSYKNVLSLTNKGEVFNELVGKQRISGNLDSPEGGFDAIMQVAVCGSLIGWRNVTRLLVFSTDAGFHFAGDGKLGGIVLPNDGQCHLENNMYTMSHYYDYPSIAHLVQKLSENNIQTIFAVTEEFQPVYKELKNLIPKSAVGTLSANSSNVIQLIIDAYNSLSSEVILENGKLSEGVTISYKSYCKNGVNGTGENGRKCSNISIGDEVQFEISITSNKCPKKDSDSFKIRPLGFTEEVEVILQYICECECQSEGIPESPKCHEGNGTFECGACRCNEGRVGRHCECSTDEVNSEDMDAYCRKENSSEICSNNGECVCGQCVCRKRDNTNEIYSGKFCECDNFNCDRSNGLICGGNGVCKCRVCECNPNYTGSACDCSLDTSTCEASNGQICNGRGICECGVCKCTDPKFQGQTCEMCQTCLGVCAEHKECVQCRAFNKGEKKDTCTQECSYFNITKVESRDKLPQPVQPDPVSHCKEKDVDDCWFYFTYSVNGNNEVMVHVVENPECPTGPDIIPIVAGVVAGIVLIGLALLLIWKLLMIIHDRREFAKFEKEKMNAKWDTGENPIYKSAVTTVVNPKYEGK
Sequence of Integrin beta-1 (Homo sapiens) + Integrin alpha-4 (Homo sapiens) (P13612 whole entry, looked up): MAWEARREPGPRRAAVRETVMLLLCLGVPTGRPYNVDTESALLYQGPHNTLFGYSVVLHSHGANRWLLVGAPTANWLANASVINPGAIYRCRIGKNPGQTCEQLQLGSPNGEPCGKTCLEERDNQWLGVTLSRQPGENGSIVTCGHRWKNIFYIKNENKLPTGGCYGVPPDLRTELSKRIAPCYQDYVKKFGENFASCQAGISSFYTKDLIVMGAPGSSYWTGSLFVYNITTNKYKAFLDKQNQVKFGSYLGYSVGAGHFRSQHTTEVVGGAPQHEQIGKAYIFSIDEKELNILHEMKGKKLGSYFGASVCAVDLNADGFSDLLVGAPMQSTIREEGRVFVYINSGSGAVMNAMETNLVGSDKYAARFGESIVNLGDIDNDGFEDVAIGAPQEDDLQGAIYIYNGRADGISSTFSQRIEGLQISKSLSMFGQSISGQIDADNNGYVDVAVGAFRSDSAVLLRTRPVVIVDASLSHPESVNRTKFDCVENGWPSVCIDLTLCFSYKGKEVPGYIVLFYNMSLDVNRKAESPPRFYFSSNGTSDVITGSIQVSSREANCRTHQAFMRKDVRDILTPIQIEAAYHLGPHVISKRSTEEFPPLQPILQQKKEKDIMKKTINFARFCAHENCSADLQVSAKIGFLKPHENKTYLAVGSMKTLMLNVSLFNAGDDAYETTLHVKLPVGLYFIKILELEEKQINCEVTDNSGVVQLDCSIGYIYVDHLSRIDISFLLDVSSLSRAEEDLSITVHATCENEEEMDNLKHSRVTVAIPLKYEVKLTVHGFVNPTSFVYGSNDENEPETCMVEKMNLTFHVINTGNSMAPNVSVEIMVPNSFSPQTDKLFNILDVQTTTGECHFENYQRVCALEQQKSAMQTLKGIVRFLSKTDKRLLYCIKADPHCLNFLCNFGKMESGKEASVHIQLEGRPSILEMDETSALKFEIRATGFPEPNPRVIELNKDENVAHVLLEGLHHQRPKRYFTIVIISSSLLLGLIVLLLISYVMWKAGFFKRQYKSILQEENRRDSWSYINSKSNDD
Sequence of ATP-binding cassette sub-family B member 6 (Homo sapiens) (Q9NP58 whole entry, looked up): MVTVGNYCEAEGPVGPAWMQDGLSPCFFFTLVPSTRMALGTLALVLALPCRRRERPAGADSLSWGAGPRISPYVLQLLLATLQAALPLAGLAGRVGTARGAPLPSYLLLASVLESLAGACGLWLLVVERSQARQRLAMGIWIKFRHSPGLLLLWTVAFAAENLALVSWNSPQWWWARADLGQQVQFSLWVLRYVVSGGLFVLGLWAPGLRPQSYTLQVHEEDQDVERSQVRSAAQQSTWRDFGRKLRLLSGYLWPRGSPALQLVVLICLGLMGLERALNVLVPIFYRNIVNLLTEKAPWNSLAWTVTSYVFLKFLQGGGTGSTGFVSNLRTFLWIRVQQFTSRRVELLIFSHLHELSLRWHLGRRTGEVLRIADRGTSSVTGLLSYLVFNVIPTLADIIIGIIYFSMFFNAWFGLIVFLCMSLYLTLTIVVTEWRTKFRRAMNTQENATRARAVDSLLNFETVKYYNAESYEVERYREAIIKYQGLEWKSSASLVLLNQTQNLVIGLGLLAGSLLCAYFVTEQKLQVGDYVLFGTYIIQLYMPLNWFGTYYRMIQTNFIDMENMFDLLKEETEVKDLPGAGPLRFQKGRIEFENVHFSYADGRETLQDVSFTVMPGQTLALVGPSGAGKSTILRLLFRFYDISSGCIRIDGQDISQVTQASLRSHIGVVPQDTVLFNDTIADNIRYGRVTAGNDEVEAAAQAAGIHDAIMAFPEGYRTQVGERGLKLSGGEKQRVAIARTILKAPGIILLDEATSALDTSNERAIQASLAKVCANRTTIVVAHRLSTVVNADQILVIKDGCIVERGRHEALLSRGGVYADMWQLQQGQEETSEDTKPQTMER
Sequence of AP-2 complex subunit beta (Homo sapiens) (P63010 whole entry, looked up, the tested form may be a part, one chain of several): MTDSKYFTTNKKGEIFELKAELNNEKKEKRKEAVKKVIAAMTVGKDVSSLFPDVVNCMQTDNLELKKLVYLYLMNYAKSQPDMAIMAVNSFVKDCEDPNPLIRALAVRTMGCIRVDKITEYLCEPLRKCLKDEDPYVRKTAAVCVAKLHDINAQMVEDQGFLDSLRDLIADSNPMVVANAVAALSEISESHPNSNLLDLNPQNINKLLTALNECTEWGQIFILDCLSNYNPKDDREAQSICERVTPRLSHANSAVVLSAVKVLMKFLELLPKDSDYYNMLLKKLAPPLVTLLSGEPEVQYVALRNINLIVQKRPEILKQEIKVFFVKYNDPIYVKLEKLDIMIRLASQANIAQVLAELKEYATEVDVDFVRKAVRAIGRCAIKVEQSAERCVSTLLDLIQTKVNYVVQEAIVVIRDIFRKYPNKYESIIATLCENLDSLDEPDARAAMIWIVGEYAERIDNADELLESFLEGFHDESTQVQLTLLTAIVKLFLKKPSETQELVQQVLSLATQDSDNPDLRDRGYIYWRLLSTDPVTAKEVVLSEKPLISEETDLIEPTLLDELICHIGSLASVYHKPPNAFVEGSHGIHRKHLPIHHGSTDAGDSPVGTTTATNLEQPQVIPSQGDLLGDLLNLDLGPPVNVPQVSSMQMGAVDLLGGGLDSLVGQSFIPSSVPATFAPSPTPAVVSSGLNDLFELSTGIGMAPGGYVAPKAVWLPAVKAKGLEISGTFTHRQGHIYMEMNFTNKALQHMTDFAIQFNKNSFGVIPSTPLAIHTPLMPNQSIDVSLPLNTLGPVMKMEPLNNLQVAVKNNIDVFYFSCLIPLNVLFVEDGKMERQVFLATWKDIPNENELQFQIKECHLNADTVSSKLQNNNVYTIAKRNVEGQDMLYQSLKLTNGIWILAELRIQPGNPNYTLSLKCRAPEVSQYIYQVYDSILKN
Sequence of Beta-2 adrenergic receptor (Homo sapiens) (P07550 whole entry, looked up): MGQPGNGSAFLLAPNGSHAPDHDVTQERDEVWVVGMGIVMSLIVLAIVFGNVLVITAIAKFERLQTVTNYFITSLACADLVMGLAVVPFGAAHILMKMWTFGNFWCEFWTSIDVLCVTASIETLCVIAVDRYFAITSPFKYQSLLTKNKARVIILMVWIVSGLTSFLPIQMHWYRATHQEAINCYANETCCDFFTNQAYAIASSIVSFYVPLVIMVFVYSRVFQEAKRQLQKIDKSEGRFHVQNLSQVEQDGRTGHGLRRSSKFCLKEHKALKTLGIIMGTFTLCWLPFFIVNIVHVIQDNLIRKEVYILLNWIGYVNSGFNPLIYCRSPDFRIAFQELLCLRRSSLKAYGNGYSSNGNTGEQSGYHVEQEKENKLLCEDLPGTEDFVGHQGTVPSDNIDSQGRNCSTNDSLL
Sequence of Beta-adrenergic receptor kinase 1 (Homo sapiens) (P25098 whole entry, looked up): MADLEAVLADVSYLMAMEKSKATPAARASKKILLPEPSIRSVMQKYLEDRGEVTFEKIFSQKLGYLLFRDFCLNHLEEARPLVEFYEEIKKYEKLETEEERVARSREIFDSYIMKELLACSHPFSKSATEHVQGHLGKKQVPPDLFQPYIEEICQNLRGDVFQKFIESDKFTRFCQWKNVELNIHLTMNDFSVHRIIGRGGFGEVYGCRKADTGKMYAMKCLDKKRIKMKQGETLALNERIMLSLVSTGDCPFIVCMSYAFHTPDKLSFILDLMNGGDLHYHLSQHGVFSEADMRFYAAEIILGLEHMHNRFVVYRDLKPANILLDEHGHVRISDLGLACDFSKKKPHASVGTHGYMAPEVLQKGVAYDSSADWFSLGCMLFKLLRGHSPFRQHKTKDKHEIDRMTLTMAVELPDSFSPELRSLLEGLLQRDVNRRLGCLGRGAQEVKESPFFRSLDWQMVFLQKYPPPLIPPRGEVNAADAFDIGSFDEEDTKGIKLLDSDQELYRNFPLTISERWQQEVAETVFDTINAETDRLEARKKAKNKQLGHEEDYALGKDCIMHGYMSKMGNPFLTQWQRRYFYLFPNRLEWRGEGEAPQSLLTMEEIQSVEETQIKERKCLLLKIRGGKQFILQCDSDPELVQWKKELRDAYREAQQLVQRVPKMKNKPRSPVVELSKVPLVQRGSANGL

Structure (SMILES) | percent of DMSO control GFP [1] | GFP response vs DMSO [2] | percent response of DMSO control [3] | GFP response vs DMSO [4] | GFP response, % of DMSO [5] | double positive events [6] [%] | vesicle binding response [6] | inhibition [7] | superoxide response (% of plate) [8] | aptamer binding inhibition [9] | response [10] | inhibition [11] | response [12] | binding (% of control) [13] | efflux inhibition (fraction of control) [14] | inhibition [15] | differentiation response [16]
COc1ccc(NC(=O)N2CCCCC2c2cccnc2)cc1 (stereo not given) | 98.9% (inactive) | 105% (inactive) | 99% (inactive) | 109% (inactive) | 105% (inactive) | 59.7 | 454% (inactive) | 7.4% (inactive) | 116% (inactive) | 7% (inactive) | -25.6% (inactive) | 0.21% (inactive) | 3.03% (inactive) | 103% (inactive) | 0 (inactive) | -2% (inactive) | -18.8% (inactive)
N/C(=N\OC(=O)CCCOc1ccc(Cl)cc1Cl)c1ccncc1 | 96.4% (inactive) | 110% (inactive) | 108% (inactive) | 118% (inactive) | 92.4% (inactive) | 56.8 | 142% (inactive) | 4.27% (inactive) | 103% (inactive) | -1% (inactive) | -12.7% (inactive) | 3.28% (inactive) | -3.36% (inactive) | 102% (inactive) | -0.005 (inactive) | -7% (inactive) | 4.2% (inactive)
CN(CCO)CC(O)Cn1cnc2c1c(=O)n(C)c(=O)n2C (stereo not given) (tested in a mixture with another compound) | 101% (inactive) | 109% (inactive) | 100% (inactive) | 106% (inactive) | 112% (inactive) | 62.5 | 211% (inactive) | 14.2% (inactive) | 93.2% (inactive) | -1% (inactive) | -18.1% (inactive) | -3.41% (inactive) | -1.98% (inactive) | 103% (inactive) | -0.09 (inactive) | 7% (inactive) | -3.02% (inactive)
O=C(CCc1c[nH]c2ccccc12)NCc1ccco1 | 102% (inactive) | 106% (inactive) | 93.8% (inactive) | 109% (inactive) | 106% (inactive) | 63 | 201% (inactive) | 3.99% (inactive) | 98.4% (inactive) | -3% (inactive) | -21.7% (inactive) | 33.1% (inactive) | 1.49% (inactive) | 103% (inactive) | 0.04 (inactive) | 5% (inactive) | 0.92% (inactive)
CC(C)C12CN3CC(C(C)C)(CN(C1)C3c1ccccc1)C2O (stereo not given) | 98.9% (inactive) | 101% (inactive) | 101% (inactive) | 101% (inactive) | 109% (inactive) | 63.9 | 110% (inactive) | 14.2% (inactive) | 99.3% (inactive) | 6% (inactive) | -12.3% (inactive) | 8.13% (inactive) | -11% (inactive) | 104% (inactive) | -0.09 (inactive) | 6% (inactive) | -0.06% (inactive)
O=C(N/N=C\c1cc([N+](=O)[O-])ccc1N1CCOCC1)c1ccccn1 | 107% (inactive) | 102% (inactive) | 107% (inactive) | 100% (inactive) | 103% (inactive) | 59.8 | 142% (inactive) | -7.79% (inactive) | 104% (inactive) | -2% (inactive) | -1.25% (inactive) | 1.39% (inactive) | 4.27% (inactive) | 102% (inactive) | 0.35 (inactive) | -1% (inactive) | -11.9% (inactive)
O=C(NC(=S)N1CCCCC1)c1cccnc1 | 102% (inactive) | 95.1% (inactive) | 97.8% (inactive) | 108% (inactive) | 99.4% (inactive) | 60.8 | 95.6% (inactive) | 11% (inactive) | 89.9% (inactive) | -3% (inactive) | -0.16% (inactive) | -15.4% (inactive) | -2.13% (inactive) | 93.3% (inactive) | -0.07 (inactive) | -15% (inactive) | 21.8% (inactive)
Nc1nc(Cl)nc2c1ncn2[C@@H]1O[C@H](CO)[C@@H](O)[C@H]1O | 92.4% (inactive) | 128% (inactive) | 101% (inactive) | 80.3% (inactive) | 102% (inactive) | 57.5 | 109% (inactive) | 2.58% (inactive) | 95.9% (inactive) | 6% (inactive) | -6.94% (inactive) | 1.36% (inactive) | 10.6% (inactive) | 104% (inactive) | 0.3 (inactive) | 9% (inactive) | 1.64% (inactive)
CC(C)C(CCN1C(=O)CCC1=O)C1CCOC(C)(C)C1 (stereo not given) | 103% (inactive) | 104% (inactive) | 100% (inactive) | 95.8% (inactive) | 101% (inactive) | 62.8 | 130% (inactive) | 3.98% (inactive) | 103% (inactive) | 11% (inactive) | -1.22% (inactive) | -12.4% (inactive) | -0.12% (inactive) | 98.8% (inactive) | 0.42 (inactive) | 10% (inactive) | 4.97% (inactive)
Cc1nonc1CN(C)C(=O)c1ccc(OC2CCN(C(=O)c3cccnc3)CC2)cc1 | 103% (inactive) | 105% (inactive) | 109% (inactive) | 98% (inactive) | 102% (inactive) | 57.8 | 176% (inactive) | 12.3% (inactive) | 94.8% (inactive) | 0% (inactive) | -1.64% (inactive) | -7.99% (inactive) | 2.88% (inactive) | 103% (inactive) | 0.05 (inactive) | 12% (inactive) | -8.96% (inactive)
